From PubChem BioAssay AID2073 (Sanford-Burnham Center for Chemical Genomics, 2009)
In all, about 290,000 compounds went through this assay and about 570 (0.2%) were called active. Inconclusive results (about 1%) are left out. The sample holds actives, similar compounds and a random draw of the others, so the mix is not that of the screen. No stated cut-off is given here; in the data, active means inhibition mostly above about 51% (no sharp cut-off); inconclusive means no clear call, values can overlap the other calls; inactive means mostly below about 53%.

Target: Voltage-dependent N-type calcium channel subunit alpha-1B (Homo sapiens) (UniProt Q00975)
Experiment: inhibitors of Mint1-CaV2.2 protein interaction, biochemical, HTRF (AID 2073)
Details: at 20 µM, stronger effect = higher value
[1] = measured here: average of repeat tests

Chain of Voltage-dependent N-type calcium channel subunit alpha-1B (Homo sapiens) (Q00975 whole entry, looked up): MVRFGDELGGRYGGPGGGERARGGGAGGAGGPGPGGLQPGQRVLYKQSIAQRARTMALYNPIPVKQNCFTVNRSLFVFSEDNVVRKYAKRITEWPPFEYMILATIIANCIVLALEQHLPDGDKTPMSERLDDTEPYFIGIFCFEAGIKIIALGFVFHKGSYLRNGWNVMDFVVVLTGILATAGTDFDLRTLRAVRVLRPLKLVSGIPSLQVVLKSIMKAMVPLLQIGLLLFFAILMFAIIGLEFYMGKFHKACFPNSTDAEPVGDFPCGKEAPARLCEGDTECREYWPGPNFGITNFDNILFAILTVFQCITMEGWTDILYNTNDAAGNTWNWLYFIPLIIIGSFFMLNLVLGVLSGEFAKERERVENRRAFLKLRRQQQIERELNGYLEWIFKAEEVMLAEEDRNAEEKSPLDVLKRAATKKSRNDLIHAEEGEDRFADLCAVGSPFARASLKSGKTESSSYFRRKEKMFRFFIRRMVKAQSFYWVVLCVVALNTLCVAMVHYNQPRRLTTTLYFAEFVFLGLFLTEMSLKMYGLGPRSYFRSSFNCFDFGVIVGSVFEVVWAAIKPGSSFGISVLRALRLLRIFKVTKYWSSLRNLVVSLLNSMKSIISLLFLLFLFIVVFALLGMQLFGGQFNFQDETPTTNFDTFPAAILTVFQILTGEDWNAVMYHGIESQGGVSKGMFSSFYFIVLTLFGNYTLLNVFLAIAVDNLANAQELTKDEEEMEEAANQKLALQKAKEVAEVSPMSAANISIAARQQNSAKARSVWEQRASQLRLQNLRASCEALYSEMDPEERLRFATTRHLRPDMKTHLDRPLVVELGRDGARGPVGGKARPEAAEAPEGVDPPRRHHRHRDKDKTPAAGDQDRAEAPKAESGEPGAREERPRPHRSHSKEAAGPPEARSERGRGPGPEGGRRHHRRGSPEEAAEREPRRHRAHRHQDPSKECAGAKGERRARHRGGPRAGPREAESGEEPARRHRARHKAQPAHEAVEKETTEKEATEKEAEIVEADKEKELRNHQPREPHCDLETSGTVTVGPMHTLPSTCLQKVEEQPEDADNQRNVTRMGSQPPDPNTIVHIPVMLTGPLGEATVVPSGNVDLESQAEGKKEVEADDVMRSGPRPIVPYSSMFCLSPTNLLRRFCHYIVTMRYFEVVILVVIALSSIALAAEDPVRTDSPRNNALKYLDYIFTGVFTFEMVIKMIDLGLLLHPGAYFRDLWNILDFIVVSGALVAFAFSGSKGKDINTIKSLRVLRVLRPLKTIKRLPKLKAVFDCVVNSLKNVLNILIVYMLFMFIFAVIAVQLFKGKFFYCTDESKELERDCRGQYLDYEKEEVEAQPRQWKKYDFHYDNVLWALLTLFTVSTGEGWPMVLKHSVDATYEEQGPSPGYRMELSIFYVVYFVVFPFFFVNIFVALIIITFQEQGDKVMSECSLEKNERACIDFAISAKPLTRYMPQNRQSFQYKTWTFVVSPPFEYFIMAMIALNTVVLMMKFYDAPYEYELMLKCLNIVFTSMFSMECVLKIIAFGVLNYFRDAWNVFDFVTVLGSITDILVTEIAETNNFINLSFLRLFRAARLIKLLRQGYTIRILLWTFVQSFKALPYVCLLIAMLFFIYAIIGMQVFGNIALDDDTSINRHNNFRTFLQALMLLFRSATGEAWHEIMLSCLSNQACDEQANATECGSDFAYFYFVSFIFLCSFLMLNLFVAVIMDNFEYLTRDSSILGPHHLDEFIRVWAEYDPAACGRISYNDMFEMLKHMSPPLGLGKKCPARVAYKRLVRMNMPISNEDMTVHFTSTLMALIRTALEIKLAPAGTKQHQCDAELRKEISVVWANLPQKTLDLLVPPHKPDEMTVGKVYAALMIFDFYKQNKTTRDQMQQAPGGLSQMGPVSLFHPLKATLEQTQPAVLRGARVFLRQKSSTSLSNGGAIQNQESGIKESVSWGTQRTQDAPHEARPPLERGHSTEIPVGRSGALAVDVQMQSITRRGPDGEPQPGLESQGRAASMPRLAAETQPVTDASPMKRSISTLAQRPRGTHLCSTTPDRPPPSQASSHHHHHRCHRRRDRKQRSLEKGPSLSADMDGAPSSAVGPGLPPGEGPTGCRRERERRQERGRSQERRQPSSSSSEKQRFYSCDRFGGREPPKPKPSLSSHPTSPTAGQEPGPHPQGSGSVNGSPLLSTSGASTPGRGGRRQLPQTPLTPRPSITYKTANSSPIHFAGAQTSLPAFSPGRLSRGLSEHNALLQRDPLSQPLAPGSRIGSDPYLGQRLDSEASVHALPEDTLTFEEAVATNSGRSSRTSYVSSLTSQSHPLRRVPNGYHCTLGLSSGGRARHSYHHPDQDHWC

| Structure (SMILES) | inhibition | inhibition [1] [%] |
| --- | --- | --- |
| O=C(Cn1c(-c2ccco2)nc2ccccc21)N1CCCCC1 | -14.9% (inactive) | – |
| CCOC(=O)/C(C#N)=C1/C=Nc2ccccc2N1 | 14.4% (inactive) | – |
| O=C(NCc1cccnc1)NC(=O)c1ccc(Cl)cc1 | -3% (inactive) | – |
| Cc1ccccc1OCC(=O)OC(C(=O)c1ccccc1)c1ccccc1 (stereo unspecified) | 12.2% (inactive) | – |
| COc1ccc(/C=C2/SC(=O)N(CCC(=O)Nc3ccc(S(=O)(=O)Nc4nccs4)cc3)C2=O)cc1 | 53% (active) | – |
| O=C(NC1=C(Nc2ccc(Cl)cc2)C(=O)c2ccccc2C1=O)c1ccccc1 | -10.9% (inactive) | – |
| COc1ccc(CNC(=O)C(C)OC(=O)c2cccn2C)cc1 (stereo unspecified) | -0.9% (inactive) | – |
| COc1ccc(NC(=O)c2cc3c(CO)cnc(C)c3oc2=Nc2cccc(F)c2)c(OC)c1 | 11.2% (inactive) | – |
| O=C(O)CCCCC1CCSS1 (stereo unspecified) | 101% (active) | – |
| CC1CCN(C(=O)CCc2ccc(S(=O)(=O)NC(C)C)cc2)CC1 | 28.5% (inactive) | – |
| CCOC(=O)C1CCN(C(=O)Nc2ccc3nc(-c4ccco4)c(-c4ccco4)nc3c2)CC1 | 83.1% (active) | – |
| Cc1ccc(NC(=O)CN2C(=O)S/C(=C/c3ccc(-c4cccc(C(=O)O)c4)o3)C2=O)cc1 | 62.3% (active) | – |
| Cc1c(C#N)c(O)[nH]c(=O)c1N=Nc1ccc(S(N)(=O)=O)cc1 | 1.4% (inactive) | – |
| COc1ccc(C(=O)Nc2ccc(CN3CCOCC3)cc2)cc1Br | 3% (inactive) | – |
| O=c1oc2c(CN3CCCCCC3)c(O)ccc2cc1-c1nc2ccccc2[nH]1 | 65.1% (active) | – |
| Cn1c(N)c(C(=O)COC(=O)c2cc(-c3ccccc3)nc3ccccc23)c(=O)n(Cc2ccccc2)c1=O | 21.7% (inactive) | – |
| Cc1ccc(/C=C2\SC(=S)N(/N=C/c3cc([N+](=O)[O-])ccc3O)C2=O)o1 | 73.2% (active) | – |
| CCCCc1c(C)c(C#N)c2[nH]c3ccccc3n2c1=O | 16.9% (inactive) | – |
| CCc1cc(C(=O)N2CCCC(C(=O)c3ccc(C(F)(F)F)cc3)C2)n(C)n1 (stereo unspecified) | 5.5% (inactive) | – |
| COc1ccc(CCNC(=O)CCN2C(=O)[C@@H]3Cc4ccccc4CN3C2=O)cc1 | -3.7% (inactive) | – |
| O=C(COC(=O)c1cnccn1)Nc1ccc(Cl)cc1 | 3.8% (inactive) | – |
| CCCCCCc1ccc(N2C[C@H](CCCCC)[C@@H](CC(=O)NCc3ccc(OC)cc3)C2=O)cc1 | 10.1% (inactive) | – |
| O=C1NC(=Nc2ccc(Cl)cc2)/C(=C/c2ccco2)S1 | 55.3% (active) | – |

| Structure (SMILES) | inhibition | inhibition [1] [%] |
| --- | --- | --- |
| CC(=O)c1sc2nc(CSc3nnnn3-c3ccccc3)[nH]c(=O)c2c1C | 80.6% (active) | – |
| COc1ccc(-c2nn(-c3ccccc3)cc2C(=O)N/N=C/c2ccc([N+](=O)[O-])o2)cc1 | 50.6% (inactive) | 11.4 |
| COc1ccc(OC)c(N=c2ssnc2Cl)c1 | 27.6% (inactive) | – |
| COc1cc(OC)cc(C(=O)OCC(=O)NC(C)CCc2ccccc2)c1 (stereo unspecified) | 34.5% (inactive) | – |
| c1coc(CN=C2NC(=NCc3ccco3)c3ccccc32)c1 | 18.7% (inactive) | – |
| O=S(=O)(Nc1cc(Sc2ncn[nH]2)c(O)c2ccccc12)c1ccccc1 | 56.7% (inactive) | -21.5 |
| Cc1c(-c2ccnc3cc(C(=O)O)nn23)cnn1C | 49.5% (inactive) | – |
| COc1ccc(NS(=O)(=O)c2cccc(-c3n[nH]c(=S)n3Cc3ccccc3)c2)cc1 | 3.7% (inactive) | – |
| O=C(OCc1cc(=O)n2c(n1)sc1ccccc12)c1ccc(O)cc1 | 30.3% (inactive) | – |
| COC(=O)c1c(NC(=O)COC(=O)c2ccc(O)cc2)sc2c1CCCCC2 | 5.8% (inactive) | – |
| COc1ccccc1NC(=O)C1=C(C)NC(=O)NC1c1ccccc1F (stereo unspecified) | 6.4% (inactive) | – |
| Oc1ccc(N=Nc2c(O)ccc3ccccc23)cc1 | -2.8% (inactive) | – |
| Cc1ccc(C(=O)N/N=C/c2c(O)ccc3ccccc23)cn1 | 14.1% (inactive) | – |
| CCOC(=O)C1=C(O)c2ccccc2C(=O)/C1=C\c1ccc(CC)cc1 | 54.8% (active) | – |
| COc1ccc(N2CSC3=C(C#N)C(c4ccc(OC)c(OC)c4)CC(=O)N3C2)c(OC)c1 (stereo unspecified) | 91.4% (active) | – |
| O=[N+]([O-])c1ccc(N/N=C/c2sc(N3CCOCC3)nc2-c2ccccc2)c(S(=O)(=O)Nc2ccccc2Cl)c1 | 30.5% (inactive) | – |
| CC(=O)Nc1ccc(S(=O)(=O)N2CCN(S(=O)(=O)N3CCOCC3)CC2)cc1 | -2.3% (inactive) | – |
| Cc1ccc(Nc2nc(=O)c3cccnc3s2)c(Br)c1 | -13% (inactive) | – |
| CCCn1c(C(C)Nc2nc(-c3ccc(Cl)c([N+](=O)[O-])c3)cs2)nc2cc(Cl)c(N3CCCCC3)cc21 (stereo unspecified) | 21% (inactive) | – |
| COc1ccc(CNC(=O)COc2cc(=O)n(C)c3ccccc23)cc1 | 13.2% (inactive) | – |
| Cc1[nH]n(-c2ccccc2)c(=S)c1C=Nc1cccc([N+](=O)[O-])c1 | 34.3% (inactive) | – |
| O=c1cc2oc3cc(O)c(O)cc3c(-c3ccccc3[N+](=O)[O-])c-2cc1O | 15.9% (inactive) | – |
| COc1ccc(-n2c(C)c(C(=O)O)c3cc(OC)c4ccccc4c32)cc1 | 13.1% (inactive) | – |

| Structure (SMILES) | inhibition | inhibition [1] [%] |
| --- | --- | --- |
| CCOc1ccccc1-n1c(SCC(N)=O)nnc1-c1ccccc1 | -2.1% (inactive) | – |
| CCCCn1c(O)c(/C=C/C=C/C=Nc2ccccc2)sc1=S | 71.6% (active) | – |
| O=C(O/N=C(\c1ccccc1)c1ccncc1)c1ccccc1F | -7.6% (inactive) | – |
| O=C1C(Cl)=C(NC(=O)c2ccccc2)C(=O)C(Cl)=C1NC(=O)c1ccccc1 | 81.8% (active) | – |
| COC(=O)C1CCCN1S(=O)(=O)c1ccccc1NC(=O)c1cc(OC)c(OC)c(OC)c1 (stereo unspecified) | 12.9% (inactive) | – |
| COc1ccc(-c2cc(-c3ccco3)[nH]c(=O)c2C#N)cc1OC | 0.3% (inactive) | – |
| Cc1oc(-c2ccccc2Cl)nc1CS(=O)CC(=O)NCc1ccco1 (stereo unspecified) | 19.1% (inactive) | – |
| Cc1ccc(-n2ncc3c2CCCC3NC(=O)CCc2c(C)noc2C)cc1C (stereo unspecified) | 16.6% (inactive) | – |
| O=[N+]([O-])C(=c1ccc2c(c1)N1C3=C(CCCC3)CC3CCCCC31N=2)[N+](=O)[O-] (stereo unspecified) | 51.6% (active) | 92.8 |
| COC(=O)c1ccccc1NC(=O)COc1ccc(S(=O)(=O)N2CCCC2)cc1C | 6.4% (inactive) | – |
| CCn1c(SCC(=O)NNC(=O)c2ccc(C)cc2)nnc1C1CC1 | 7.6% (inactive) | – |
| COc1ccccc1CNC(=O)c1ccc(Br)o1 | -2% (inactive) | – |
| COCCn1c(SCC(=O)Nc2ccc(NC(C)=O)cc2)nc2ccccc2c1=O | -7.5% (inactive) | – |
| O=c1oc2ccccc2c2oc3cc(O)c(O)cc3c12 | 20% (inactive) | – |
| CN(CCN1CCc2ccccc2C1)Cc1nc(-c2ccc3c(c2)OCO3)no1 | 2.5% (inactive) | – |
| CCCC(=O)c1cc2cc(Cl)ccc2oc1=O | -2.8% (inactive) | – |
| O=C(Nc1nc(-c2ccco2)c(-c2ccco2)s1)C1CC(=O)N(c2ccc3c(c2)OCCO3)C1 (stereo unspecified) | 66.7% (active) | – |
| NS(=O)(=O)c1ccc(NCc2c(F)cccc2Cl)cc1 | -1.1% (inactive) | – |
| CCCCCCC(=O)N(O)C1CC(=O)N(c2ccc(C)cc2)C1=O (stereo unspecified) | 12.5% (inactive) | – |
| Cn1nc(-c2ccccc2)cc1NC(=O)Nc1ccc(F)cc1 | -0.7% (inactive) | – |
| O=C1OC(c2ccc(F)cc2)=C/C1=C\c1ccc(O)cc1 | -0.4% (inactive) | – |
| CC(C)Cn1c(N)c(C(=O)COC(=O)c2cc(-c3ccco3)nc3ccccc23)c(=O)n(C)c1=O | 19.7% (inactive) | – |
| O=C(OCc1nnc(-c2ccc(Cl)cc2)o1)c1ccncc1 | 7.7% (inactive) | – |

| Structure (SMILES) | inhibition | inhibition [1] [%] |
| --- | --- | --- |
| O=C1N=C(N2CCN(c3ccccc3)CC2)S/C1=C\c1ccco1 | 37.7% (inactive) | – |
| COc1ccc(Nc2c(-c3ccc(OC)cc3)nc3cnccn23)cc1 | -9.1% (inactive) | – |
| CN(Cc1ccccc1F)C(=O)c1ccccc1Sc1ccccc1C#N | -14.5% (inactive) | – |
| Cc1ccc(NC(=O)CCNS(=O)(=O)c2ccc3[nH]c(=O)oc3c2)c(C)c1 | -0.1% (inactive) | – |
| Cc1cc2cc(C(c3nnnn3CC3CCCO3)N3CCCc4ccccc43)c(=O)[nH]c2cc1C (stereo unspecified) | 70% (active) | – |
| O=C(NCc1ccc(Cl)cc1)c1nccnc1CO | 11.8% (inactive) | – |
| COc1ccc(Cn2c3nc4ccccc4nc3c3c(=O)n(Cc4ccco4)c(C)nc32)cc1 | 18.4% (inactive) | – |
| CP(=O)(COC(=O)c1ccccc1)COC(=O)c1ccccc1 | -9.7% (inactive) | – |
| COCCNC(=O)/C(C#N)=C/c1ccc(OCc2ccccc2)cc1 | -5.6% (inactive) | – |
| CC(Oc1ccc(F)cc1Br)c1nc2ccccc2c(=O)[nH]1 (stereo unspecified) | 10.2% (inactive) | – |
| Cc1ccc(-n2nnnc2SCC(=O)Nc2sccc2C#N)cc1 | 0% (inactive) | – |
| Cc1cc(Cl)c(OCCOCCN2CCCCC2)c(Br)c1 | -0.3% (inactive) | – |
| O=C(Nc1ccc(S(=O)(=O)Nc2nccs2)cc1)c1cccc(N2C(=O)c3ccccc3C2=O)c1 | 49.1% (inactive) | – |
| Cc1ccc(NC(=O)c2c3c(nc4ccccc24)CCC3)cc1S(=O)(=O)N(C)C | 53.6% (inactive) | 31.4 |
| O=C(O)c1ccc(Cl)c2c1C1C=CCC1C(c1ccccn1)N2 (stereo unspecified) | 23.7% (inactive) | – |
| Cc1c(NC(=O)CN2CCN(c3ccc([N+](=O)[O-])cc3)CC2)c(=O)n(-c2ccccc2)n1C | 1.5% (inactive) | – |
| Cc1c(Cl)cccc1NC(=O)CCCN1C(=O)c2cccnc2C1=O | 3.3% (inactive) | – |
| O=C(Nc1ccccc1Cl)c1ccccc1 | 23.6% (inactive) | – |
| Cc1[nH]c2ccccc2c1/C=N/Nc1nncn1N | -14.7% (inactive) | – |
| NC(=O)c1ccc2c(=O)n3c(-c4cc(Cl)c(N)c(Cl)c4)csc3nc2c1 | -27% (inactive) | – |
| CC1(C)CC(=O)C=C(NNC(=O)C2CCCCC2)C1 | 1.6% (inactive) | – |
| COc1cc(/C=C(\C#N)c2nc(-c3cc4ccccc4oc3=O)cs2)ccc1O | 23.3% (inactive) | – |
| COc1ccccc1C(=O)OCC(=O)NC1CCCC1 | 16.7% (inactive) | – |
